Results filed as inconclusive are left out. The source made the active and inactive calls. The call rests on the fitted dose curve; in most records, active means well fitted curve in the direction sought with a large enough effect; inconclusive means small, poorly fitted or top-dose-only effect, or another doubt; inactive means no such curve, though single readings can be large; an effect the other way counts as inactive or inconclusive.
Experiments:
[1] = molecular target: Thioredoxin reductase 1, cytoplasmic (Rattus norvegicus) (UniProt O89049); assay: qHTS Assay for Inhibitors of Mammalian Selenoprotein Thioredoxin Reductase 1 (TrxR1) (AID 488773); details: Potency: inhibition;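 further: drop in NADPH fluorescence over an 8 min run after selenite addition; series mostly up to about 57 µM; nearly all actives have a fitted effect of over 40% in size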
In short: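 Steps: enzyme (90 nM) plus NADPH (400 uM final), 5 min at ~22 deg C; compound added, 15 min; selenite (400 uM final) added; fluorescence followed for 8 min. Concentration-response curves derived from the normalized delta values.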

[2] = molecular target: Flap endonuclease 1 (Homo sapiens) (UniProt P39748); assay: qHTS Validation Assay for the Inhibitors of Human Flap endonuclease 1 (FEN1) (AID 488816)
In short: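 Readings taken at 0 and 15 min after starting the reaction with 50 nM (final) substrate supplied the signal. Compounds had first sat with 10 nM FEN1 reagent for 15 min at room temperature. Values come from Hill-equation concentration-response fits.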

[3] = molecular target: M-phase phosphoprotein 8 (Homo sapiens) (UniProt Q99549); assay: qHTS Validation Assay for Inhibitors for MPP8 Chromodomain Interactions with Methylated Histone Tails (AID 488949); further: top concentration of the series differs between compounds; nearly all actives have a fitted effect of over 55% in size
In short: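 MPP8 (50 nM) was pre-bound to 50 nM biotinylated H3(1-18)K9me3 peptide in PBS pH 7.4 with 0.01% Tween-20. Compounds were then added for 30 min at room temperature, and complex disruption was read by AlphaScreen with streptavidin donor and nickel-chelate acceptor beads.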

[4] = molecular target: Chromobox protein homolog 1 (Homo sapiens) (UniProt P83916); assay: qHTS Validation Assay for Inhibitors of HP1-beta Chromodomain Interactions with Methylated Histone Tails (AID 488953);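 further: loss of AlphaScreen luminescence from HP1-beta binding biotinylated H3K9me3 peptide; series mostly up to about 110 µM; nearly all actives have a fitted effect of over 50% in size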
In short: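 HP1-beta (50 nM) preformed 30 min with biotinylated H3(1-18)K9me3 peptide (50 nM) in PBS pH 7.4, 0.01% Tween-20. Compounds added for 30 min at room temperature. Complex disruption read by AlphaScreen with streptavidin donor/nickel chelate acceptor beads (10 ug/mL each).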

[5] = molecular target: Methanococcus maripaludis chaperonin (MmCpn) (UniProt Q6LX38); assay: High-Throughput Screening for Modulators of Cytosolic Chaperonin Activity: MmCpn Primary Screen (AID 488978);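 further: 50 nM MmCpn enzyme hydrolysing 30 µM ATP at 37 °C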
In short: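 MmCpn at 50 nM final was preincubated 5 min at RT with compound. ATP was then added at 30 uM final for 10 min at 37 C. ADP formed was detected by Transcreener HTRF (665/590 nm).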

[6] = molecular target: Transient receptor potential cation channel subfamily V member 1 (Homo sapiens) (UniProt Q8NER1); assay: HTS Assay for Compounds that Act as Enhancers of the Vanilloid Receptor 1 (AID 488979)
In short: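 Calcium influx kinetics via Fluo-8 (480/520 nm) in TRPV1-expressing cells, 2000/well cultured overnight at 35.5C. Compound-alone read 3 min (agonist phase), followed by EC20 capsaicin challenge for 2 min (enhancer phase).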

[7] = molecular target: D(1A) dopamine receptor (Homo sapiens) (UniProt P21728); assay: HTS Assay for Allosteric Agonists of the Human D1 Dopamine Receptor: Primary Screen for Agonists (AID 488981)
In short: (§1)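 Calcium flux in an inducible, force-coupled HEK293 Trex D1 line (overnight at 30 C): agonist mode is the 180 s kinetic read after compound; potentiator mode is the following 180 s read after dopamine at EC20.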

[8] = molecular target: D(1A) dopamine receptor (Homo sapiens) (UniProt P21728); assay: HTS Assay for Allosteric Agonists of the Human D1 Dopamine Receptor: Primary Screen for Potentiators (AID 488982)
In short: as §1

[9] = molecular target: D(1A) dopamine receptor (Homo sapiens) (UniProt P21728); assay: HTS Assay for Allosteric Agonists of the Human D1 Dopamine Receptor: Primary Screen for Antagonists (AID 488983);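 further: calcium flux response to an EC80 dopamine challenge measured with no-wash dye; nearly all actives have a fitted effect of over 65% in size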
In short: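 Tetracycline-induced HEK293 T-REx D1 line, force-coupled to calcium flux, read with no-wash calcium dye. Compound added after 10 s baseline, read 180 s for agonism, then EC80 dopamine added and read a further 180 s.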

[10] = molecular target: Thyrotropin receptor (Homo sapiens) (UniProt P16473); assay: qHTS Assay for Antagonists of the Thyroid Stimulating Hormone Receptor (AID 488980); further: series mostly up to about 58 µM
In short: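 TSHR-transfected HEK293 cells (2000/well) in HEPES-buffered HBSS with 70 uM RO 20-1724 were stimulated with 4 nM TSH (EC80, final) in the presence of compound. cAMP was measured by HTRF competition after lysis and 30 min at RT.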

Measured: Potency

Chain of Chromobox protein homolog 1 (Homo sapiens) (P83916 whole entry, looked up): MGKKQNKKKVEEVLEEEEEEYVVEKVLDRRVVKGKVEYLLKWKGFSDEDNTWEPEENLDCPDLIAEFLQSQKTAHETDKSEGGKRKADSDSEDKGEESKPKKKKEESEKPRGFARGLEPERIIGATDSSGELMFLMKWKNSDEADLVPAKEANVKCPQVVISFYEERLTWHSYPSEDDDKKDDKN
Chain of D(1A) dopamine receptor (Homo sapiens) (P21728 whole entry, looked up): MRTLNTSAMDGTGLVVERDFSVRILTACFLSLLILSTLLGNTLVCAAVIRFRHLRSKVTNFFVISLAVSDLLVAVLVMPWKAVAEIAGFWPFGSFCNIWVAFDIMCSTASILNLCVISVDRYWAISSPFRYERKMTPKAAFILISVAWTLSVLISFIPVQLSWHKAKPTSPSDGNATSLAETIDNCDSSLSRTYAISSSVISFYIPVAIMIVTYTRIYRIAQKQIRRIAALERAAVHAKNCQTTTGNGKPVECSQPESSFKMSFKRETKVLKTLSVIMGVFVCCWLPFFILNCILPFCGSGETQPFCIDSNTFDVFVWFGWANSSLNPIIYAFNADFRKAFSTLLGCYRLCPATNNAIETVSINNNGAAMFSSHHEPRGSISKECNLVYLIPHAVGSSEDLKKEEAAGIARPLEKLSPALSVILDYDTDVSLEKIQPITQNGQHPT
Chain of Thyrotropin receptor (Homo sapiens) (P16473 whole entry, looked up): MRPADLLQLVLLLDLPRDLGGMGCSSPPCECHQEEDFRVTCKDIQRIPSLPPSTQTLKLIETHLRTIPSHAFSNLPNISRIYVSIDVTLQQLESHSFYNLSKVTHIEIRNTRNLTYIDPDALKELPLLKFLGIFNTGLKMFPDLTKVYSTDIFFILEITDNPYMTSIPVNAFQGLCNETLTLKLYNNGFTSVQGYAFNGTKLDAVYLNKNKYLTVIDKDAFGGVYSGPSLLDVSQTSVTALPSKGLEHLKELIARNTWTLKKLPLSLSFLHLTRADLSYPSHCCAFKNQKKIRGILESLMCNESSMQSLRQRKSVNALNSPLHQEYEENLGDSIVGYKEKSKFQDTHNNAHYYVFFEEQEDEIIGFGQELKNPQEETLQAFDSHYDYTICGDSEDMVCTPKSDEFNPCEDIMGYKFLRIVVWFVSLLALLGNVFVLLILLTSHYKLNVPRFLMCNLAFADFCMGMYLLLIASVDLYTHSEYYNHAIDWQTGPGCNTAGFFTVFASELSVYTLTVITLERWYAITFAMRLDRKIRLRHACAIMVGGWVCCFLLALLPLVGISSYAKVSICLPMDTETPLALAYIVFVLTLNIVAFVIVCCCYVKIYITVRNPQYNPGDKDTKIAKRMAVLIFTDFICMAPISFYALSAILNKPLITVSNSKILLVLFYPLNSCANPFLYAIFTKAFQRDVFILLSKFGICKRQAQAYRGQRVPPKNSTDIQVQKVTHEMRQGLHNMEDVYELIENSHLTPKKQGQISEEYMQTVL
Chain of Methanococcus maripaludis chaperonin (MmCpn) (Q6LX38 1-543): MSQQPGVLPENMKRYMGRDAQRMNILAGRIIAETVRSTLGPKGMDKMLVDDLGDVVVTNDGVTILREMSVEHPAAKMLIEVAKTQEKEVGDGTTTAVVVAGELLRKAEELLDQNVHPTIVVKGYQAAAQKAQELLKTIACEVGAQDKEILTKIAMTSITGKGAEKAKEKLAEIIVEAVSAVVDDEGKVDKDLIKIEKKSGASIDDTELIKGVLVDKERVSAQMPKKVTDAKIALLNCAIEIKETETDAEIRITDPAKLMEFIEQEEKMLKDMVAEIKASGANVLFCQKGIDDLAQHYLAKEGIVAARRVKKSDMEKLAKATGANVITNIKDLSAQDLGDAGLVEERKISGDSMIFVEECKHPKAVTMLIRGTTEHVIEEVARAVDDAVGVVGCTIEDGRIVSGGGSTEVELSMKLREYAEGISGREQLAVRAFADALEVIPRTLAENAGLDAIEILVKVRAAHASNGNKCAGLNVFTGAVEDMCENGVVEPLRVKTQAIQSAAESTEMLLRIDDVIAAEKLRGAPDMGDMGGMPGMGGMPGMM
Chain of M-phase phosphoprotein 8 (Homo sapiens) (Q99549 whole entry, looked up): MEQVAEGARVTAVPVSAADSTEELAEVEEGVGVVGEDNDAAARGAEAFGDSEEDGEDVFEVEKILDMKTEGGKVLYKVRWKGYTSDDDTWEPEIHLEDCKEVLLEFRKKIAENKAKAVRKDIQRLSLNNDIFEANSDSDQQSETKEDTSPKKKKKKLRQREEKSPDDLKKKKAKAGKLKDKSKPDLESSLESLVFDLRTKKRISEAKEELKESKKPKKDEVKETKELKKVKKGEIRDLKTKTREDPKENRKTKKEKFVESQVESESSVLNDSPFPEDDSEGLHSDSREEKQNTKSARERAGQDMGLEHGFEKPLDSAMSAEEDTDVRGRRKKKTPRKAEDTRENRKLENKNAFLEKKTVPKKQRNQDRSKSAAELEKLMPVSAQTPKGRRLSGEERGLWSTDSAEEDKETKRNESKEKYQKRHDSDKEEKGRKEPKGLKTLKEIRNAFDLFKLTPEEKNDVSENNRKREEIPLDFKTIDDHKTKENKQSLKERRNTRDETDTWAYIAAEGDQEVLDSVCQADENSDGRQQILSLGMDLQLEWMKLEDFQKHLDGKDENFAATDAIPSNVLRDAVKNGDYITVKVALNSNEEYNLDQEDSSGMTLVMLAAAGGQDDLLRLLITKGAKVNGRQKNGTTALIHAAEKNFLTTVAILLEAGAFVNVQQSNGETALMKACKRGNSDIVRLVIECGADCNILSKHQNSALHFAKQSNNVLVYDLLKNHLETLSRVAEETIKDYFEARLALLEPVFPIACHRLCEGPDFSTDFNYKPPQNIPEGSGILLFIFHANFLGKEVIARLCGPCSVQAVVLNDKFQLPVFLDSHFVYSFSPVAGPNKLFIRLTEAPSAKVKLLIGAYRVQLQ
Chain of Transient receptor potential cation channel subfamily V member 1 (Homo sapiens) (Q8NER1 whole entry, looked up): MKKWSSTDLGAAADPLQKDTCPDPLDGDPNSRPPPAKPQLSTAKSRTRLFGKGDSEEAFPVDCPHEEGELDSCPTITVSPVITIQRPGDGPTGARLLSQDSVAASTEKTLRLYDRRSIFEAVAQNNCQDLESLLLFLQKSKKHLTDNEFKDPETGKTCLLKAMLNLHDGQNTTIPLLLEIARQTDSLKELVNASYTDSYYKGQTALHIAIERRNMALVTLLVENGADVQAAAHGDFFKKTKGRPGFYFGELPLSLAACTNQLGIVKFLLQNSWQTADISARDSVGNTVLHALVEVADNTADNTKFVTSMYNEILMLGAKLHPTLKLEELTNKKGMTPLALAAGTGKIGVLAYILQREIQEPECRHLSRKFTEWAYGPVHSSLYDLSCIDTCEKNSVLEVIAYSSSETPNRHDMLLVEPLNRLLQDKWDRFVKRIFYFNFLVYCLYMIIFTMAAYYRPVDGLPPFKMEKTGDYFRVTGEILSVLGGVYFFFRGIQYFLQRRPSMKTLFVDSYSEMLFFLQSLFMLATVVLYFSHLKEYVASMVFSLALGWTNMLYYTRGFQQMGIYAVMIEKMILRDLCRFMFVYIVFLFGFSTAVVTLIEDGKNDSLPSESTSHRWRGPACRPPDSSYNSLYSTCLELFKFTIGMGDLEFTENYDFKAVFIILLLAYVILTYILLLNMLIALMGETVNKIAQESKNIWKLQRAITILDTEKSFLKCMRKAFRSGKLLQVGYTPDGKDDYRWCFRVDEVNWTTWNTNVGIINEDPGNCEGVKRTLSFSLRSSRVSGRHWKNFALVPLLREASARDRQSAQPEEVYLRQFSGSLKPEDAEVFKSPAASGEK
Chain of Thioredoxin reductase 1, cytoplasmic (Rattus norvegicus) (O89049 whole entry, looked up): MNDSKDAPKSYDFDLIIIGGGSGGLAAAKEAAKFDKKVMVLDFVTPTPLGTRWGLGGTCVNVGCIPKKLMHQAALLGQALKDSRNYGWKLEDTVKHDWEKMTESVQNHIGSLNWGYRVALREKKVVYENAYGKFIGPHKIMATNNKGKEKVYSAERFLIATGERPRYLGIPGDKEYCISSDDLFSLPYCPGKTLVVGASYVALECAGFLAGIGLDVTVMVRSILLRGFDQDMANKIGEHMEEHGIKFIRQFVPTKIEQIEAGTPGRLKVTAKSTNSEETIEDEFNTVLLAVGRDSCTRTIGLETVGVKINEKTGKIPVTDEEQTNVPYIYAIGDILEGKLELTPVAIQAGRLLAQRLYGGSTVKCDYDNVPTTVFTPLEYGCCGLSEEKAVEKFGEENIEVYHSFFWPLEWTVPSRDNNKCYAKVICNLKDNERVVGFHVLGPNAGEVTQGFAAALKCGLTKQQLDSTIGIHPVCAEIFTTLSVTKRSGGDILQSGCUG
Chain of Flap endonuclease 1 (Homo sapiens) (P39748 whole entry, looked up): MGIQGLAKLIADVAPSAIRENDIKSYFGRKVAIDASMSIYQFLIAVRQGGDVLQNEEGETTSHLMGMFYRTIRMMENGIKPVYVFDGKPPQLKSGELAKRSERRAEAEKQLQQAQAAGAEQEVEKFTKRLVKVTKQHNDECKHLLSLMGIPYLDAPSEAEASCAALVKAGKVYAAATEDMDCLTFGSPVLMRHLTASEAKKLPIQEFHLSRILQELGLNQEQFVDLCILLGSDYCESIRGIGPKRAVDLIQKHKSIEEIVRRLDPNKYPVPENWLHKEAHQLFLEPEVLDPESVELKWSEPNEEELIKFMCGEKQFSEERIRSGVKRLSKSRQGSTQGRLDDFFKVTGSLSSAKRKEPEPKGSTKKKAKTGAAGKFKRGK

CC(C[N+](C)(C)C)OC(N)=O (configuration not stated)
not listed: [10]
inactive: all other assays above

O=c1[nH]cnc2[nH]ncc12
not listed: [10]
inactive: all other assays above

O=C(Nc1nc2ccccc2n1CCN1CCOCC1)c1cccc([N+](=O)[O-])c1
inactive: [1] | [2] | [3] | [5] | [7] | [9]

NCCCC(N)(C(=O)O)C(F)F (configuration not stated)
not listed: [4]
inactive: all other assays above

CC(C)(C)NCC(O)c1ccc(O)c(CO)c1 (configuration not stated)
not listed: [2]
inactive: all other assays above
